Values joined by “and” are separate entries in the source; they are usually repeats but may differ in a detail not shown here. Equal values may be shown once. Results filed as inconclusive are left out. Active and inactive are the calls of the source. Unless noted, calls come from the whole dose curve; as a rule, active = well fitted curve in the direction sought with a large enough effect; inconclusive = small, poorly fitted or top-dose-only effect, or another doubt; inactive = no such curve, though single readings can be large; an effect the other way counts as inactive or inconclusive.
Tests used:
[1] = qHTS assay for small molecule agonists of retinoid X receptor alpha signaling (AID 588544; calls by dose curve;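 for activation: 0% = DMSO basal wells and 100% = reference agonist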); conditions: HEK293T RXRa-UAS-bla, beta-lactamase reporter, 18 h; 530 nm emission
[2] = biological target: Retinoic acid receptor RXR-alpha (Homo sapiens) (UniProt P19793); test: as above
Sequence of Retinoic acid receptor RXR-alpha (Homo sapiens) (P19793 whole entry, looked up): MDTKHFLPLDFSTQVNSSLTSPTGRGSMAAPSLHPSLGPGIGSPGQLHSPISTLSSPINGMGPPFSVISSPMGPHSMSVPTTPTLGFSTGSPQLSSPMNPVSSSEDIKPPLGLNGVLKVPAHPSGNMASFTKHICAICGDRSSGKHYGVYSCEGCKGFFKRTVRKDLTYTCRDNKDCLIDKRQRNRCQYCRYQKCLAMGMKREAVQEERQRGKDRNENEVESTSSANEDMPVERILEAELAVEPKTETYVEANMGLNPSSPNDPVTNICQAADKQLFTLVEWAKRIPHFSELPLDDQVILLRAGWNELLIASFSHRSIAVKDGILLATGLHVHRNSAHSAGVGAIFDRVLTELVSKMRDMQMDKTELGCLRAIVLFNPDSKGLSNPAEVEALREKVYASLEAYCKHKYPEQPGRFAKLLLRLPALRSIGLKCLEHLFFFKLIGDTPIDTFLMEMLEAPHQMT

[3] = biological target: Thyroid hormone receptor beta (Homo sapiens) (UniProt P10828); test: qHTS assay for small molecule agonists of thyroid hormone receptor beta signaling (AID 588545; calls by dose curve)
Sequence of Thyroid hormone receptor beta (Homo sapiens) (P10828 whole entry, looked up): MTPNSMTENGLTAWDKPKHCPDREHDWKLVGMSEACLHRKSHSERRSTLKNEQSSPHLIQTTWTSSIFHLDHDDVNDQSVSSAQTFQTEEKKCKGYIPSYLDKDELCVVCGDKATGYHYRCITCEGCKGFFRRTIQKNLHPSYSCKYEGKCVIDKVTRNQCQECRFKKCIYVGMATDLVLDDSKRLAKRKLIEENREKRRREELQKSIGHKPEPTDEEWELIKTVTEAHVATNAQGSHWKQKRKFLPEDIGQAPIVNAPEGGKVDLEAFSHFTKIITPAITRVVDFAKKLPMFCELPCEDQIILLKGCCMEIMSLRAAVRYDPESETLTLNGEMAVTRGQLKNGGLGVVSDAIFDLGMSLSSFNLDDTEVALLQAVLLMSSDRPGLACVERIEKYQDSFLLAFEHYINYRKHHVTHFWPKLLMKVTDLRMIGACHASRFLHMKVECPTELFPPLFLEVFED
Summary of the method: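 Agonist activity was read as beta-lactamase CCF4 fluorescence (405 ex, 460/530 em), scaled between DMSO (0%) and 10 nM T3 (100%), then Hill-fitted for EC50 and efficacy. HEK 293 TR-UAS-bla cells in 2% charcoal/dextran FBS medium were exposed 18 h at 37 C.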

[4] = qHTS assay for small molecule antagonists of retinoid X receptor alpha signaling (AID 588546; active = well fitted inhibition curve with a large enough effect in the signal ratio, with a control signal flat, not every such curve was filed as active; the % refers to the signal ratio;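 note: cells stimulated with 9-cis-retinoic acid as agonist; % is set by controls: 0 for no effect and ±100 for the full control effect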); conditions: HEK293T RXRa-UAS-bla, beta-lactamase ratio, antagonist mode; measured here: W530 green channel, cytotoxicity proxy
Summary of the method: (§1)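 Beta-lactamase reporter inhibition, read as CCF4 fluorescence ratio (ex 405, em 460/530 nm) after 2 h at RT. HEK293T UAS-bla cells, 2500/well, were stimulated with 9-cis-RA at 500 or 100 nM final alongside test compound for 18 h at 37 C.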

[5] = biological target: Retinoic acid receptor RXR-alpha (Homo sapiens) (UniProt P19793); test: as above; conditions: HEK293T RXRa-UAS-bla, beta-lactamase ratio, antagonist mode
Summary of the method: as §1

[6] = biological target: Thyroid hormone receptor beta (Homo sapiens) (UniProt P10828); test: qHTS assay for small molecule antagonists of thyroid hormone receptor beta signaling (AID 588547; active = well fitted inhibition curve with a large enough effect in the signal ratio, with a control signal flat, not every such curve was filed as active; the % refers to the signal ratio;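 note: cells stimulated with 0.4 nM T3 agonist during compound exposure; series mostly up to about 77 µM; % is set by controls: 0 for no effect and ±100 for the full control effect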); conditions: TR-UAS-bla HEK293, beta-lactamase ratio, antagonist mode, 18 h
Summary of the method: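 TR-UAS-bla GripTite HEK293 cells in 2% charcoal/dextran FBS medium; compounds 0.59 nM to 92 uM with T3 at 0.4nM final, 18 h at 37 C. Beta-lactamase read by CCF4 fluorescence (460/530 nm); Hill fits gave IC50 and efficacy.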

[7] = biological target: Voltage-gated inwardly rectifying potassium channel KCNH2 (Homo sapiens) (UniProt Q12809); test: qHTS Assay for Small Molecule Inhibitors of the Human hERG Channel Activity (AID 588834);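 note: top concentration of the series differs between compounds; % is set by controls: 0 for no effect and ±100 for the full control effect; lower thallium flux fluorescence means stronger hERG block; nearly all actives have a fitted effect of over 50% in size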
Sequence of Voltage-gated inwardly rectifying potassium channel KCNH2 (Homo sapiens) (Q12809 whole entry, looked up): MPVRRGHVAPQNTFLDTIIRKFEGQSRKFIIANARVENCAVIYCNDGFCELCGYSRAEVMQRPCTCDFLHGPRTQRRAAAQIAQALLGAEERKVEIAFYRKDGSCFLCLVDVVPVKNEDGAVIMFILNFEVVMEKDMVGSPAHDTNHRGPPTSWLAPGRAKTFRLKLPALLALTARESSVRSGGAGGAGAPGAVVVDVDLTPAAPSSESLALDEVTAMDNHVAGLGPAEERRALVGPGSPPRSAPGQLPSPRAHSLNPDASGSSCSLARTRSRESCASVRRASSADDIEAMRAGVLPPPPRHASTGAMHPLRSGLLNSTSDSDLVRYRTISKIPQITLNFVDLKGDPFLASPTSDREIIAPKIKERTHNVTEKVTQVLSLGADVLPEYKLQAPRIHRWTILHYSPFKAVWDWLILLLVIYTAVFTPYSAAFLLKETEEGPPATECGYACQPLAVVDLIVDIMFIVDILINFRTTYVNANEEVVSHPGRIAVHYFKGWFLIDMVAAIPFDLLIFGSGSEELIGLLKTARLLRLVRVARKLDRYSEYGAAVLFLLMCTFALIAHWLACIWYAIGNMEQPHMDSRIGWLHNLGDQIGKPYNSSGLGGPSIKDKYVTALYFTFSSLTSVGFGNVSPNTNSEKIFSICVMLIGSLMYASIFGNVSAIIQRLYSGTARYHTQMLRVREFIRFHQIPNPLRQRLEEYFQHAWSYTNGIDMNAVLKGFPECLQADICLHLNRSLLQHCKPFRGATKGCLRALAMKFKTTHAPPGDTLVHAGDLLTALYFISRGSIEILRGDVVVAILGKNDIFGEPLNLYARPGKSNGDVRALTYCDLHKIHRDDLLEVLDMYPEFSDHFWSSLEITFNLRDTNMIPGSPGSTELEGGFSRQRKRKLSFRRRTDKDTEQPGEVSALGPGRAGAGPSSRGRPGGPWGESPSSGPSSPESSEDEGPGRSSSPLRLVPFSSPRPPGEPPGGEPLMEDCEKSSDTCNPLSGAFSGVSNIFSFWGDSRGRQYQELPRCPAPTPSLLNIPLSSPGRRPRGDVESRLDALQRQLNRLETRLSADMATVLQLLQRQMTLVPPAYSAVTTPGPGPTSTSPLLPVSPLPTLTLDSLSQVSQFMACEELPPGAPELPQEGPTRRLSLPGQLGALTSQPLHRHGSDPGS
Summary of the method: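 Kinetic FDSS fluorescence; U2OS + hERG BacMam (~100 virus particles/cell); FluxOR Tl+ flux; ~10 min cpd; AC50 (Hill).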

[8] = qHTS assay for small molecule agonists of the antioxidant response element (ARE) signaling pathway (AID 651741; active = well fitted activation curve with a large enough effect in the signal ratio; the % refers to the signal ratio; note: % of control where 0% means no effect)
Summary of the method: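 HepG2 ARE-bla cells plated at 2,000 cells/well and incubated 5 h at 37 C/5% CO2 received 23 nL compound in DMSO. After 16 h at 37 C, LiveBLAzer B/G FRET substrate was applied for 2 h at room temperature and fluorescence read.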

[9] = qHTS assay for small molecule activators of the p53 signaling pathway (AID 651743; active = well fitted activation curve with a large enough effect in the signal ratio, not every such curve was filed as active; the % refers to the signal ratio; note: series mostly up to about 92 µM; % of control where 0% means no effect); conditions: HCT-116 p53RE-bla, beta-lactamase FRET ratio, 16 h; activation: stronger effect = higher value
Summary of the method: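 HCT-116 p53RE-bla, 4,000 cells/well; 5 h settle; cpd/DMSO 16 h, 37 C; LiveBLAzer B/G 2 h RT; fluorescence intensity.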

[10] = qHTS assay for small molecule activators of the nuclear factor-kappa B (NF-kB) signaling pathway (AID 651749; active = well fitted activation curve with a large enough effect in the signal ratio; the % refers to the signal ratio; note: series mostly up to about 77 µM; % of control where 0% means no effect); conditions: NF-kB-bla ME-180 cells, beta-lactamase FRET ratio, 16 h; stronger effect = higher value
Summary of the method: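 Incubation lasted 16 hr at 37C in 5% CO2 after 23 nL compound addition to ME-180 NF-kB-bla cells. Activation appears as beta-lactamase-mediated FRET loss.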

[11] = qHTS assay for small molecule disruptors of the mitochondrial membrane potential - 1 hr assay (AID 651754; calls by dose curve; note: % is set by controls: 0 for no effect and ±100 for the full control effect; nearly all actives have a fitted effect of over 35% in size)
Summary of the method: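 HepG2 cells, attached overnight at 37C, were exposed to compound or DMSO vehicle for 1 hr at 37C, 5% CO2, then stained with Mito-MPS dye for 30 min. Red aggregate versus green monomer fluorescence reports membrane potential.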

[12] = qHTS assay for small molecule disruptors of the mitochondrial membrane potential - 5 hr assay (AID 651755; calls by dose curve; note: % is set by controls: 0 for no effect and ±100 for the full control effect; nearly all actives have a fitted effect of over 40% in size)
Summary of the method: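 HepG2 cells (2,000/well), attached overnight, exposed to compound 5 hr at 37C, then Mito-MPS dye 30 min. Fluorescence read for monomers (490/535 nm) and aggregates (540/590 nm).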

[13] = biological target: Tumor necrosis factor (Homo sapiens) (UniProt P01375); test: qHTS assay to identify small molecules that stimulate Tumor Necrosis Factor-alpha (TNF-alpha) secretion (AID 651757; active = well fitted curve in the direction sought with a large enough effect in the signal ratio; the % refers to the signal ratio; note: 0% is about no effect)
Sequence of Tumor necrosis factor (Homo sapiens) (P01375 whole entry, looked up): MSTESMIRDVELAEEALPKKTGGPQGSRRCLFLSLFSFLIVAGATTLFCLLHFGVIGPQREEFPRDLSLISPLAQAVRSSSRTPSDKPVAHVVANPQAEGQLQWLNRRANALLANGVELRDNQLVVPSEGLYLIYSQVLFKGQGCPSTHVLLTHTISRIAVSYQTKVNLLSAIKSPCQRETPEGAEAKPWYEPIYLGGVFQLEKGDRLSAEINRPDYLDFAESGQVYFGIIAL
Summary of the method: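 THP-1 cells were exposed to compounds for 17 hrs at 37 C, after which secreted TNF-alpha was measured by homogeneous HTRF (TR-FRET) using cryptate- and XL665-labeled anti-TNF-alpha antibodies, read after 3 hr at room temperature.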

[14] = qHTS assay for environmental chemicals that activate the Aryl hydrocarbon Receptor (AhR) signaling pathway (AID 651777); conditions: 1A2-DRE human hepatoma cells, luciferase, 24 h; activation: stronger effect = higher value; note: % of control where 0% means no effect; nearly all actives have a fitted effect of over 15% in size
Summary of the method: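 Luminescence read-out: One-Glo added for 30 min at RT after 24 hr compound treatment (37 C, 5% CO2) of human hepatoma cells expressing a DRE/CYP1A2 promoter–luciferase reporter; increased signal indicates AhR activation.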

[15] = biological target: Peroxisome proliferator-activated receptor alpha (Homo sapiens) (UniProt Q07869); test: qHTS assay for small molecule agonists of the peroxisome proliferator-activated receptor alpha (PPARalpha) signaling pathway (AID 651778); conditions: PathHunter PPARalpha complementation, chemiluminescence, 6 h; max response: stronger effect = higher value; note: % of control where 0% means no effect
Sequence of Peroxisome proliferator-activated receptor alpha (Homo sapiens) (Q07869 whole entry, looked up, the tested form may be a part): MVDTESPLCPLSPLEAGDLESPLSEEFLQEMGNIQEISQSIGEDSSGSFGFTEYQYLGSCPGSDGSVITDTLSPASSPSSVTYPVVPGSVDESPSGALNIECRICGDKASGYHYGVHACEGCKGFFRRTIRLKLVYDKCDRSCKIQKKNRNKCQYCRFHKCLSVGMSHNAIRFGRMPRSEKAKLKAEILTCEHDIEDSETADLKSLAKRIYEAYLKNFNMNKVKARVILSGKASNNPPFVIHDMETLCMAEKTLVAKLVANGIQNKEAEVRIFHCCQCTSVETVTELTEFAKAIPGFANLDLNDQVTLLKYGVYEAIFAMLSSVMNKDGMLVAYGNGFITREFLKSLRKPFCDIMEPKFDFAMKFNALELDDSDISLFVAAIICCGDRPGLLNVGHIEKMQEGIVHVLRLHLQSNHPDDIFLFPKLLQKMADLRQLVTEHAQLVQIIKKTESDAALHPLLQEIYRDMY
Summary of the method: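 Enzyme-fragment complementation assay in which ligand-bound PPARalpha translocates and forms an active enzyme that generates chemiluminescence. Cells were plated overnight, exposed to compound for 6 hr at 37 C, and then given detection reagent for 60 min at room temperature.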

[16] = biological target: Nuclear receptor ROR-gamma (Homo sapiens) (UniProt P51449); test: qHTS assay for small molecule antagonists of the retinoid-related orphan receptor gamma (ROR-gamma) signaling pathway (AID 651802); note: series mostly up to about 92 µM; % is set by controls: 0 for no effect and ±100 for the full control effect; nearly all actives have a fitted effect of over 60% in size
Sequence of Nuclear receptor ROR-gamma (Homo sapiens) (P51449 whole entry, looked up): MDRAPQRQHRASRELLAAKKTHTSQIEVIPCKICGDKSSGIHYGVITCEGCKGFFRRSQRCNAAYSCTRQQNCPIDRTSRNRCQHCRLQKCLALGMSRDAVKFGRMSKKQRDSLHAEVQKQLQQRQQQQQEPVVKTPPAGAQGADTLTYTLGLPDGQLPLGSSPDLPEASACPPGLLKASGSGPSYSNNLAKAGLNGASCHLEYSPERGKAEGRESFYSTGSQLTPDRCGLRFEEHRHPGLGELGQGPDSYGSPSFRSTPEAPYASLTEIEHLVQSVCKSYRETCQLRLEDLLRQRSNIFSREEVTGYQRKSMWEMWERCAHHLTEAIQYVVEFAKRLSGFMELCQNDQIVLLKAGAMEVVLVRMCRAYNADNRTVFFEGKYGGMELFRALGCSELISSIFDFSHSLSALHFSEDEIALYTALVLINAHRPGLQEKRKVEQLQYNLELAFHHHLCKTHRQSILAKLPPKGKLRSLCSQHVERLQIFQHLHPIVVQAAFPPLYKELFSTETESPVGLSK
Summary of the method: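 CHO cells carrying TET-inducible ROR-gamma and an ROR response element–luciferase reporter were exposed to compound, then induced with doxycycline. After 16hr at 37C, luminescence was read; lower signal indicates antagonism.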

[17] = qHTS assay for small molecule agonists of the antioxidant response element (ARE) signaling pathway measured by Nrf2-dependant transcriptional activity (AID 720636; active = well fitted curve in the direction sought with a large enough effect in the repeat runs; an effect the other way counts as inactive or inconclusive;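 note: HepG2 cells with an ARE-driven luciferase reporter; % of control where 0% means no effect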)
Summary of the method: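 HepG2 ARE-luc reporter line, 1% dialyzed FBS; 6 hr attachment at 37 C, compound pinned in, 16 hr at 37 C/5% CO2; ONE-Glo, 30 min RT, luminescence read.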

[18] = qHTS assay for small molecule antagonists of the retinoid-related orphan receptor gamma (ROR-gamma) signaling pathway - cell viability counter screen (AID 720652; active = well fitted curve in the direction sought with a large enough effect in the repeat runs; an effect the other way counts as inactive or inconclusive;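 note: series mostly up to about 92 µM; compound exposure lasted 16 hr before ATP read; % is set by controls: 0 for no effect and ±100 for the full control effect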)
Summary of the method: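 Counter screen in CHO cells carrying TET-inducible ROR-gamma and an ROR response element-luciferase reporter; cells plated 5 hr, compound pinned, doxycycline added, then 16 hr at 37 C. Viability read as intracellular ATP by CellTiter-Glo luminescence.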

[19] = qHTS assay for small molecule agonists of the antioxidant response element (ARE) signaling pathway measured by Nrf2-dependant transcriptional activity - cell viability counter screen (AID 720653; active = well fitted curve in the direction sought with a large enough effect in the repeat runs; an effect the other way counts as inactive or inconclusive; note: % is set by controls: 0 for no effect and ±100 for the full control effect); conditions: ARE-bla HepG2 viability, CellTiter-Glo ATP luminescence, 16 h; max response: stronger effect = lower value
Summary of the method: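 ARE-bla HepG2 cells treated with compounds for 16 h at 37C; this counter screen measures viability as intracellular ATP by CellTiter-Glo luminescence after 30 min at room temperature.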

[20] = qHTS assay for cell viability of HEK293 cells (AID 743288); conditions: ATP luminescence (CellTiter-Glo), 18 h; max response: stronger effect = lower value; note: % is set by controls: 0 for no effect and ±100 for the full control effect; nearly all actives have a fitted effect of over 50% in size
Summary of the method: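 Total intracellular ATP, measured with a luciferase-coupled reagent, indicates the number of viable HEK293 cells. Exposure to test chemicals lasts 18 h at 37 C in 1,536-well format at 2,000 cells/well.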

[21] = NCATS anti-infectives library activity on HEK293 viability as a counter-qHTS vs the C. elegans viability qHTS (AID 1745854); note: % is set by controls: 0 for no effect and ±100 for the full control effect
Summary of the method: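 HEK293 cells, 1500 per well, exposed 24 hr at 37C in 5% CO2 to compounds in a 1:5 titration, up to 41.7 uM final. Viability read as CellTiter-Glo luminescence after 10 min at room temperature.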

[22] = biological target: Nuclear receptor subfamily 1 group I member 2 (Rattus norvegicus) (UniProt Q9R1A7); test: qHTS assay for small molecule activators of the rat pregnane X receptor (rPXR) signaling pathway (AID 651751; call rule not given here; note: 0% is about no effect); conditions: rPXR reporter cells, luciferase (One-Glo), 24 h
Sequence of Nuclear receptor subfamily 1 group I member 2 (Rattus norvegicus) (Q9R1A7 whole entry, looked up): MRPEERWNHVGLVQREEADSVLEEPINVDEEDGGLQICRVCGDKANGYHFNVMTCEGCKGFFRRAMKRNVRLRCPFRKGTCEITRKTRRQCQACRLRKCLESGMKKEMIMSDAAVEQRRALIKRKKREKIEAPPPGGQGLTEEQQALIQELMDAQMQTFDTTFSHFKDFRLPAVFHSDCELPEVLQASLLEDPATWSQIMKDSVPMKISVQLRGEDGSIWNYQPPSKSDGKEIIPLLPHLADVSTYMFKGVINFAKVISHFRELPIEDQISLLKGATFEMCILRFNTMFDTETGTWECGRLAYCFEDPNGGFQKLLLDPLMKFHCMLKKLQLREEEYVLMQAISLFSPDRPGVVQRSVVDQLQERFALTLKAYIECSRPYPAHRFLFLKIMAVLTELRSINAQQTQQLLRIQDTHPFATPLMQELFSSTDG

[23] = qHTS assay for small molecule activators of the human pregnane X receptor (PXR) signaling pathway (AID 720659; call rule not given here; note: 0% is about no effect)

CC12CCC(CC1=O)C2(C)C (stereo not drawn)
0.96% and -15.4%: max response [1]
-5.66% and -6.43%: max response [4]
inactive: outcome [2] | outcome [3] | max response [5] 4.29% and -7.42% | activity change % (negative = inhibition) [6] 8% and 6.78% | Potency [7] | Potency [8] | activation [9] -2.06% and 2.14% | activation [10] -0.0521% and -0.265% | Potency [11] | Potency [12] | outcome [13] | activation [14] -0.66% and 0.506% | max response [15] -4.19% and 0.373% | Potency [16] | Potency [17] | Potency [18] | max response [19] -1.85% and 2.1% | max response [20] -2.81% and -7.37% | Potency [21] | max response [22] 4.6% and -1.11% | outcome [23]

Source: PubChem BioAssay (NCATS)
